TexasRed fluor – Total Fluorescence Counterscreen for Inhibitors of the Interaction of Thyroid Hormone Receptor and Steroid Receptor Coregulator 2; AID 1479, 2009; Potency, µM (doses to about 106 µM), inactives show at the highest dose fluorescence change, negative = quenching; 280,000 tested, 0.29% active; TRb/SRC2 Texas Red total fluorescence interference; active = well fitted curve in either direction with a large enough effect; inconclusive = small, poorly fitted or top-dose-only effect
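Human TRb ligand-binding domain at 0.6 uM with 20 nM Texas Red SRC2 peptide in Tris buffer containing 1 uM T3 and 5% DMSO, incubated with compound 5 h at ambient temperature. Total fluorescence (555/632 nm) calculated as parallel + 2 × perpendicular.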
Tau fluor counter – Counterscreen qHTS for Inhibitors of Tau Fibril Formation, Fluorescence Polarization; AID 1463, 2008; tau K18 P301L Alexa594 fluorescence, heparin fibrillization; Potency, µM (series often up to 57.7 µM), inactives show top-dose activity change, negative = decrease; 280,000 tested, 0.93% active; note: nearly all actives have a fitted effect of over 55% in size
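Human tau K18 P301L (15 uM unlabeled, 0.24 uM Alexa 594-labeled) in 100 mM sodium acetate pH 7 with 20 uM heparin, 6 hr at 37 C. ThT 30 uM added, 1 hr ambient; Alexa 594 FP and total fluorescence read at 555/632 nm.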
Tau ThT inhib – qHTS for Inhibitors of Tau Fibril Formation, Thioflavin T Binding; 270,000 tested, 2.1% active; recombinant tau K18 P301L, heparin-induced fibrillization, ThT fluorescence; Microtubule-associated protein tau (Homo sapiens), P10636; AID 1460, 2008; Potency, µM (highest dose often 57.4 µM), for the others: top-dose activity, negative = inhibition, actives largely listed as inhibitors; note: nearly all actives have a fitted effect of over 55% in size
Target sequence (P10636 561-689 P618L limits assumed): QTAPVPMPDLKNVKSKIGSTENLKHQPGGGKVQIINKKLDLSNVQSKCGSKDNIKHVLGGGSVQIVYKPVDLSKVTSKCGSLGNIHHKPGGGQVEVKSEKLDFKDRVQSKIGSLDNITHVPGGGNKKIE
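Using a mix of unlabeled (15 uM) and Alexa 594-labeled (0.24 uM) tau K18 P301L, heparin-triggered fibrillization over 6 hr at 37 C was scored by ThT fluorescence.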
GoLoco inh red – qHTS Assay for Inhibitors of RGS12 GoLoco Motif Activity (Red Fluorophore); Guanine nucleotide-binding protein G(i) subunit alpha-1 (Homo sapiens), P63096; Gai1:RGS12 GoLoco peptide FP, rhodamine, 10 min; Potency, µM (titrated, usually from 61.6 µM), for the others: at the top dose activity, negative = inhibition, hits mostly inhibitors; 230,000 tested, 0.44% active; AID 880, 2007; active = well fitted inhibition curve with a large enough effect, not every such curve was filed as active; inactive = no such curve, though single readings can be large or run the other way; note: nearly all actives have a fitted effect of over 30% in size
Target sequence (P63096 whole entry, looked up): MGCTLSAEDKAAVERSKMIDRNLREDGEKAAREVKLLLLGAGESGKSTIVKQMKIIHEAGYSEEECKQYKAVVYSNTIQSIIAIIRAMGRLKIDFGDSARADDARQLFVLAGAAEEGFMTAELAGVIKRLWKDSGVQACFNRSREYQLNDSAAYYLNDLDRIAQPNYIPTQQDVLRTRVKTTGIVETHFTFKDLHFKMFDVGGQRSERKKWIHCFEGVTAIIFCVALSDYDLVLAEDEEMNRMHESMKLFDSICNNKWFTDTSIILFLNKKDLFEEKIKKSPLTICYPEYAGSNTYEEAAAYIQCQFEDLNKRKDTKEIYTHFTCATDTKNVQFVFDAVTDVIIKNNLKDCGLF
TRb SRC2 PPI – qHTS for Inhibitors of the Interaction of Thyroid Hormone Receptor and Steroid Receptor Coregulator 2. Thyroid hormone receptor beta (Homo sapiens), P10828. TRbeta-SRC2 peptide binding, fluorescence polarization; receptor liganded with 1 µM T3. Potency, µM (titrated, usually from 106 µM), inactives show at the highest dose activity change, negative = inhibition, most hits filed as inhibitors. 280,000 tested, 0.065% active. AID 1469, 2008;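 note: plate controls were bound peptide for no effect and peptide without receptor for full effect; nearly all actives have a fitted effect of over 50% in size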
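Each compound concentration gave % activity, normalized to unbound and bound Texas Red SRC2 controls, from polarization read after 5 hr ambient incubation with T3-loaded human TRb LBD.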
Tau fibril FP – qHTS for Inhibitors of Tau Fibril Formation, Fluorescence Polarization | AID 1468, 2008 | K18 P301L tau heparin fibrillization, Alexa594 FP, 6 h | Microtubule-associated protein tau (Homo sapiens), P10636 | 280,000 tested, 0.39% active | Potency, µM (top dose mostly 57.7 µM), inactives show at the highest dose activity, negative = inhibition, most hits filed as inhibitors; note: nearly all actives have a fitted effect of over 55% in size
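Compound effects on tau fibrillization are measured by Alexa 594 fluorescence polarization (ex 555, em 632 nm). K18 P301L tau is used at 15 uM with 0.24 uM labeled tracer, and 20 uM heparin induces aggregation over 6 hr at 37 C.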
The depositor's hits bear a star; ? = inconclusive; nt = not tested or not shown; [ ] = remark or other dose. Most compounds without a hit are left out; they make up all but 3.2% or so of the library. Unless noted, calls come from the whole dose curve; as a rule, active = well fitted curve in the direction sought with a large enough effect; inconclusive = small, poorly fitted or top-dose-only effect, or another doubt; inactive = no such curve, though single readings can be large; an effect the other way counts as inactive or inconclusive. Unless noted, % is set by controls: 0 for no effect and ±100 for the full control effect; potency is the fitted concentration of half-maximal effect.

SMILES	TexasRed fluor	Tau fluor counter	Tau ThT inhib	GoLoco inh red	TRb SRC2 PPI	Tau fibril FP
Cc1ccccc1Nc1c(-c2c[nH]c3ccccc23)nc2ccccn12	1%	?	-13%	nt	-4%	4%
O=C1CSC2=NCN(c3ccc4c(c3)OCO4)CN12	0%	-30%	?	5%	-8%	7%
CC1=C(C#N)c2nc(N)c(C#N)c(C)c2/C1=C\c1ccc(C)cc1	30%	?	18µM*	87%	-19%	?
CC(C)(C)NC(=O)C(c1cccnc1)N(C(=O)c1ccc(Cl)nc1)C1CCCC1 (stereo not drawn)	-2%[53 µM]	-37%	13µM*	-3%	-10%[53 µM]	-65%
NC(N)=NCCC[C@H](N)C(=O)NCC(=O)N[C@@H](CC(=O)O)C(=O)N[C@@H](CO)C(=O)O	-2%	nt	nt	nt	0%	nt
Cn1nc([N+](=O)[O-])c(C(C#N)c2nc3ccccc3n2C)c(Cl)c1=O (stereo not drawn)	-1%	?	16µM*	-37%	-7%	-5%
CC1=Nc2ccccc2/C1=C/c1sc(=S)n(-c2cccc(C(=O)O)c2)c1O	-7%	?	3.5µM*	48%	0%	12%
O=C(Nc1ccc(Nc2ccccc2)cc1)C(Cl)(Cl)Cl	-2%	7.9µM*[quencher]	?	3%	-11%	7%
CCOc1ccc(-c2nc(SCC(=O)NC3CCCC3)c(-c3ccccc3)[nH]2)cc1OC	-3%	13µM*[quencher]	?	nt	-10%	?
Cc1ccc(N(C)C(=O)C2CCCN(c3ncnc4c3nc3n4CCCCC3)C2)cc1C (stereo not drawn)	20µM*[quencher]	1%	-7%	nt	-5%	-5%
CC(=O)N(C1CC(C)C(C#N)(C#N)C1(C#N)C#N)N(C)C (stereo not drawn)	-2%	19%	-13%	-28%	-4%	-1%
O=Cc1cc(N=Nc2cccc(C(=O)O)c2)ccc1O	?	-13%	4µM*	1%	4%	-8%
COc1ccccc1N1CCN(c2csc3ccc(Cl)cc3c2=O)CC1	?	-8%	?	nt	14%	6%
O=C(Nc1ccc(N2CCOCC2)cc1)Nc1ccc(Cl)c(Cl)c1	-7%	8.9µM*[quencher]	13µM*	10%	-2%	?
O=C(/C=C/c1ccccc1)c1ccc(O)cc1O	-7%	-25%	?	-2%	?	?
O=C(Nc1ccc(N2CCOCC2)c(Cl)c1)c1ccc2c(c1)OCCO2	-5%	18%[2.34 µM]	4%	4%	2%	12%[2.34 µM]
Cc1cc(=O)oc2cc(NC(=O)[C@H](CCCCN)NC(=O)[C@H](CC3CCCCC3)NC(=O)OCC3c4ccccc4-c4ccccc43)ccc12	-3%	nt	nt	nt	2%	nt
Cc1ccc(Nc2nc(-c3cccnc3)nc3ccccc23)cc1	-1%	?	-16%	14%	-5%	?
Cc1ccc(S(=O)(=O)/N=C2/NC(=O)/C(=C/c3ccccc3)S2)cc1	2%	11%	-6%	17%	-1%	16%
CCOC(=O)N1CCc2c(sc3c2C(=O)NC(c2ccc(C(=O)OC)cc2)N3)C1 (stereo not drawn)	3%	-11%	?	nt	-4%	-2%
CCOc1cc(S(=O)(=O)NCCc2c(C)[nH]c3ccc(C)cc23)ccc1Br	3%	3.5µM*[quencher]	?	nt	-1%	15%
Cc1cnc(C(=O)Nc2ccc(C)c(S(=O)(=O)N(C)C)c2)cn1	35µM*[quencher]	-4%	-1%	0%	-17%[53 µM]	-2%
COc1cc(NC(=O)Nc2cccc(-c3noc(C)n3)c2)cc(OC)c1OC	-3%	13µM*[quencher]	?	nt	2%	17%
O=S(=O)(Nc1cc(O)cc2cccnc12)c1ccc(Cl)s1	-3%	nt	nt	nt	?	nt
COC(=O)C1=C(CSc2nc3c(cc2C#N)CN(C)CC3)OC(N)=C(C#N)C1c1ccc(F)cc1 (stereo not drawn)	-3%	?	25µM*	37%	-4%	?
SMILES	TexasRed fluor	Tau fluor counter	Tau ThT inhib	GoLoco inh red	TRb SRC2 PPI	Tau fibril FP
Cn1c(=O)c2c(nc(N/N=C/c3ccc(OC(=O)c4ccco4)cc3)n2Cc2ccc(F)cc2)n(C)c1=O	-2%	7.1µM*[quencher]	?	1%	3%	10%
O=C(Nc1ccc(N2CCCCC2)c(Cl)c1)c1ccc2c(c1)OCCO2	0%	14µM*[quencher]	?	2%	-2%	12%
COC(=O)c1ccc(NS(=O)(=O)c2ccc3[nH]c4c(c3c2)CCCC4)cc1	28µM*[quencher]	10µM*[quencher]	1%	nt	-5%	-14%
O=C(O)c1ccccc1/C=N/Nc1ccc(S(=O)(=O)N2CCOCC2)cc1[N+](=O)[O-]	-1%	-17%	?	0%	4%	-5%
CCOC(=O)C1(C)C=C(Nc2ccc(O)cc2)C(=O)N1c1ccc(O)cc1 (stereo not drawn)	-1%	?	14µM*	-16%	5%	28µM*
c1cnc2ccc3ncccc3c2c1	-3%	-24%	?	-2%	-10%	0%
O=C(COC(=O)c1cn(-c2ccccc2)nc1-c1ccc(F)cc1)Nc1ncc(Cl)cc1Cl	2%	?	-6%	28%	-7%	0%
COc1ccc(/C=C/C(=O)c2ccc(OC)cc2OC)cc1	-3%	-20%	?	1%	5%	10%
O=C(Cc1ccc(Nc2nc3ccc(Br)cc3[nH]2)cc1)NCCc1cccs1	0%	16µM*[quencher]	?	16%	14%	?
Cc1c(N=Nc2c(-c3ccc([N+](=O)[O-])cc3)[nH]n(C(N)=S)c2=O)cccc1[N+](=O)[O-]	-3%	?	8.9µM*	12%	-7%	?
COc1ccc(NC(=O)N2CCCC3(CCN(C(=O)c4csnn4)CC3)C2)cc1	nt	nt	nt	6%	nt	nt
CCOc1ccc(N2C(=O)C3Sc4[nH]c(=O)sc4C(/C=C/c4ccccc4)C3C2=O)cc1 (stereo not drawn)	2%	?	14µM*	40%	-8%	-16%
CN(C)/C=N/c1c(C#N)cnn1-c1ccc(F)c(Cl)c1	-1%	nt	nt	nt	-4%	nt
O=c1c2c([N+](=O)[O-])cc([N+](=O)[O-])cc2sn1-c1ccc(Br)cc1	5%	?	14µM*	5µM*	4%	22µM*
CC(=O)c1ccc(NS(=O)(=O)c2ccc3[nH]c4c(c3c2)CCCCCC4)cc1	1%	10µM*[quencher]	6%	nt	1%	?
COc1cc(/C=C2\S/C(=N/S(=O)(=O)c3ccc(C)cc3)NC2=O)c([N+](=O)[O-])cc1OC	-20%	?	14µM*	-6%	7%	?
O=C(c1ccccc1)c1ccc2nc(-c3ccco3)c(-c3ccco3)nc2c1	-17%	?	14µM*	-27%	3%	?

Compound activity (PubChem BioAssay)
